Reference: PubChem BioAssay AID624417 (National Center for Advancing Translational Sciences (NCATS), 2012)
The campaign covered roughly 410,000 compounds. About 6,400 (1.6%) were called active. Roughly 20% stayed inconclusive and do not appear here. The call rests on the fitted dose curve; in most records, active means well fitted inhibition curve with a large enough effect; inconclusive means small, poorly fitted or top-dose-only effect; inactive means no such curve, though single readings can be large or run the other way. Many of the other results were omitted from the sample, so actives are more common in it than they were.

target: Glucagon-like peptide 1 receptor (Homo sapiens) (UniProt P43220); test: qHTS of GLP-1 Receptor Inverse Agonists (Inhibition Mode); settings: HEK293 GLP-1R CRE-luciferase, luminescence, 24 h, GLP-1R form is constitutively active; series mostly up to 38.3 µM; activity change, negative = inhibition: at the top concentration; further: nearly all actives have a fitted effect of over 55% in size
Sequence (P43220 whole entry, looked up): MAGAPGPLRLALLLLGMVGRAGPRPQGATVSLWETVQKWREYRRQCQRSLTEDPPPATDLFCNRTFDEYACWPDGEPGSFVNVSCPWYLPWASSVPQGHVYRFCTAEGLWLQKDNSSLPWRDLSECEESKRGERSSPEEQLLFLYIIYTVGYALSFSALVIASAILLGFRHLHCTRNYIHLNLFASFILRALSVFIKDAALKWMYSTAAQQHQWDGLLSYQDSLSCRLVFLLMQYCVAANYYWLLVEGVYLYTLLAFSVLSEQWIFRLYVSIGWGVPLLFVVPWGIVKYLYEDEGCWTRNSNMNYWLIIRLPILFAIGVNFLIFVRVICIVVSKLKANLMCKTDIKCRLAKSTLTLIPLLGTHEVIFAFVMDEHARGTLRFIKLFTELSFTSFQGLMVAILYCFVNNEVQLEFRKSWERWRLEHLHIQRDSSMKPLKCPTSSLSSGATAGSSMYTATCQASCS
Method in brief: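 HEK293 cells stably co-expressing a cAMP-responsive luciferase reporter and constitutively active GLP-1R were seeded, incubated 12 h, then exposed to compounds for 24 h at 37 C. Luminescence was read 12 min after detection reagent; inverse agonists lower signal.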
On the % scale 0 is the no-effect control and ±100 the full control effect; potency means the concentration at half of the fitted maximal effect.

Activity change, negative = inhibition, inactive:
O=C(Nc1nnc([C@H]2C[C@H](O)[C@@H](CO)O2)s1)c1cccc(Cl)c1 -12.3%
Cc1cccc(C(=O)NC(=S)N(C)C2CCCCC2)c1 -23.1%
Cc1noc(C)c1C(=O)N1CCC1(C)C(=O)NS(=O)(=O)c1ccc(C#N)cc1 (centres undefined) 15.3%
Cc1ccc(C=O)c([B-](F)(F)F)c1 -30.1%
O=C(NCc1ccccc1Cl)c1csc([C@@H]2O[C@H](CO)[C@@H](O)[C@H]2O)n1 -16.2%
Cc1cc(OCC(=O)Nc2nccs2)c2c(C)c(C)c(=O)oc2c1 -12.1%
COc1cccc(-c2cc(NC(C)=O)c3ncc(-c4cccc(C(C)=O)c4)n3c2)c1 -16.5%
O=c1cc(Cn2nnc(-c3ccc(Cl)cc3)n2)nc2sccn12 0%
COc1cccc(-c2cccc(NC(=O)C3CCN(C4CCC4)CC3)c2)c1 -12.5%
Cc1cccc(C(=O)OCC(=O)Nc2sccc2C(N)=O)c1C -14.6%
C[C@H](O)[C@@H]1C(=O)N2CCc3c([nH]c4ccccc34)[C@@H]2C[C@@H]1N(C)C(=O)Nc1ccc(F)cc1 -27.5%
OCCN1CCN(c2ncnc3c2ncn3[C@H]2CN(Cc3ccco3)C[C@@H](CO)O2)CC1 27.9%
Cc1cc(Cl)ccc1OCCCC(=O)NCc1ccccn1 15.3%
COCCCn1cc(CN2CC(N(C)C)CS2(=O)=O)nn1 (centres undefined) 18.2%
CCN(Cc1ccncc1)C(=S)Nc1ccccc1C -2.47%
CN(C)CCCNC(=S)N1CCC(c2nc3ccccc3[nH]2)CC1 14.6%
COc1ccc(N2CCN(S(=O)(=O)c3cc(Br)cnc3N)CC2)cc1 11.4%
O=C(OCc1ccccc1)N1CCC2CC1c1cc(N3CCN(S(=O)(=O)c4cc(Cl)cc(Cl)c4)CC3)ccc12 (centres undefined) -0.327%
COc1ccc(CN(CC(=O)NC2CCCC2)C(=O)CCC(=O)Nc2cc(C)on2)cc1 -8.66%
O=C(NNC(=O)C1CCN(c2ncccn2)CC1)c1ccccc1 13.1%
O=C(NCc1ccc(F)cc1F)[C@@H]1CCCN1C(=O)[C@@H]1CCCN1C(=O)c1cccc(Cl)c1 23.8%
COc1cc(CNc2ncnc3c2ncn3[C@H]2CN(Cc3cccs3)C[C@@H](CO)O2)cc(OC)c1OC 12.8%
CCOc1cccc(C(=O)Nc2nnc(-c3cccs3)s2)c1 25.6%
CCOc1ccc(S(=O)(=O)N(CC(=O)NCC(F)(F)F)Cc2ccco2)cc1 16%
Cc1nc2ccc(NC(=O)C3CCCCC3)cc2s1 7.04%
COc1ccc(-c2ccc(CN3C(C(C)C)C(=O)N(Cc4cn(CC5CCCCC5)nn4)CCS3(=O)=O)cc2)cn1 (centres undefined) -6.11%
Cc1ccc([C@@H]2CC(=O)[C@@H]3CN(S(=O)(=O)c4ccc(C)cc4)[C@H](c4ccccc4F)C[C@@H]3N2S(=O)(=O)c2ccc(Cl)cc2)cc1 -28%
CCOC(=O)c1cc(-c2sc(NC(=O)c3ccccc3)nc2C)n(CCO)n1 4.4%
CCC(=O)N1CCC(C)(C(=O)Nc2cc(OC)c(OC)c(OC)c2)C1 (centres undefined) 4.97%
O=C(NCc1ccccc1)C1c2ccccc2OCC(=O)N1CCCN1CCOCC1 (centres undefined) 20.2%
COc1cc(NC(=O)C2=C(C)OCCS2)c(Cl)cc1C(=O)NCCCN1CCCC(C)C1 (centres undefined) 16.6%
O=C(c1ccc(CS(=O)Cc2ccccc2Cl)o1)N1CCN(c2ccccc2)CC1 (centres undefined) -1.8%
COc1ccc([C@H]2C[C@@H](n3cc(COC(=O)c4ccccc4)nn3)[C@H](O)CN2C(=O)c2cccs2)cc1 -28.9%
CCOC(=O)C1CCCN(C(=O)c2ccc(N(C)C)cc2)CC1 (centres undefined) 18.7%
COCCNC(=S)N(Cc1cccnc1)Cc1ccc(OC)c(OC)c1 14.6%
CC1(C(=O)NCc2ccccc2)CN(S(C)(=O)=O)CC(=O)N1CC(F)(F)F (centres undefined) -0.0418%
NS(=O)(=O)c1ccc(CCNC(=O)c2ccc(Cl)c(S(=O)(=O)N3CCCCCC3)c2)cc1 -24.7%
COc1ccccc1NC(=O)CC(NCCN(C)C)C(=O)O (centres undefined) 3.36%
Cc1ccc(-c2nc3c(Cl)cc(C(F)(F)F)cn3c2Cc2cccc(Cl)c2)cc1 8.32%
Cc1cc(Nc2ccc(C)c(C)c2)n2ncnc2n1 11.7%
CC1(C(=O)NS(=O)(=O)c2ccccc2)CCN1C(=O)c1ccccc1 (centres undefined) 22.7%
CC1(C2CC2)NC(=O)N(CC(=O)N2CCN(c3ccccc3F)CC2)C1=O (centres undefined) 3.81%
S=C(Nc1ccc(Cl)cc1Cl)N1CCCC1 7.41%
N#CC1(Nc2ccc3c4c(cccc24)CC3)CCCCC1 -13.8%
CCn1nc(C)cc1C(=O)N1CCCC(C(=O)c2cccc(OC)c2)C1 (centres undefined) 32.6%
CCOc1ccc(CN2CCCN(C)CC2)cc1 -20.5%
Cc1nc(C(F)(F)F)ccc1C(=O)N1CCC1(C)C(=O)NS(=O)(=O)c1ccccc1Cl (centres undefined) 15.1%
O=C(OCC(=O)N1CCCCCC1)c1cccc(Cl)c1Cl -32.7%
CN(C(=O)COC(=O)CNC(=O)C12CC3CC(CC(C3)C1)C2)c1ccccc1 21.8%
C=CC[C@@H](CC(=O)N[C@H](CO)Cc1ccccc1)C(=O)N[C@H](C)COC(=O)[C@@H](CC=C)Cc1ccc(F)cc1 -24.5%
Cc1cc2c(cc1C)N1C(=O)c3cc4ccccc4cc3NC(=O)C1C(=O)N2 (centres undefined) 9.55%
OC[C@@H]1CN(Cc2ccc3c(c2)OCO3)C[C@H](n2cnc3c(NCc4ccco4)ncnc32)O1 -8.25%
O=C1NC[C@H](CCCCN2C[C@H](Cc3ccccc3)N(Cc3ccccc3)C(=O)C2=O)N(CCc2ccc(O)cc2)C1=O 8.51%
Cc1cc(-n2nc(C)cc2C)n2nc(C)c(-c3ccccc3)c2n1 -10.6%
C[N+](C)(C)CCNC(=O)c1c[nH]c2ccccc12 15.7%
CC(C)NC(=O)C1(C)CCCCN1Cc1cccc(C(F)(F)F)c1 (centres undefined) 1.63%
CC1(Oc2ccc(Cl)cc2)CCN(Cc2csc3ccccc23)C1 (centres undefined) -17.5%
C[C@H](NC(=O)[C@@H]1CCCN1C(=O)[C@@H]1CCCN1C(=O)c1ccccc1)c1ccccc1 -4.32%
CCN(CC)CCNC(=O)Cn1cnc2sc(C)c(S(=O)(=O)N3CCOCC3)c2c1=O -21.3%
CCCN(CC(=O)Nc1ccccc1C)C(=O)c1cc(=O)[nH]c2ccccc12 0.788%
O=C(Nc1ccc(F)cc1)c1ccc(S(=O)(=O)NCc2cccnc2)cc1 -6.58%
COc1ccccc1NC(=O)c1cc(C2CC2)nc2c1c(C)nn2-c1ccc(C)cc1 -11.6%
Cc1ccc(CCNC(=O)CN2C(=O)CSc3ccc(S(=O)(=O)N4CCOCC4)cc32)cc1 -35.8%
Cc1c(C(=O)NCc2ccc(C#N)cc2)sc(=O)n1Cc1ccc(C(=O)N(C)C)cc1 10.9%
CC(=O)NCCNC(=O)c1cc(-c2cccc3ccccc23)nc2ccccc12 14%
OCC1OC(n2cnc3c(N4CCCC4)ncnc32)C(O)C1O (centres undefined) 3.56%
CC(=O)C[C@@H]1OC[C@H](C)N1S(=O)(=O)c1ccc(C)cc1 0.373%
CCc1nc2c(OCC(N)=O)cccn2c1N(C)C(=O)c1ccc(OC)cc1 21.3%
Cc1cccc(C)c1NC(=O)CNC(=O)c1ccc(N2CCOCC2)c([N+](=O)[O-])c1 13.7%
CCc1cccc(CC)c1N1C(=O)CC(Sc2ccccc2N)C1=O (centres undefined) -11.6%
CC1CCCN(CC(O)COCc2ccccc2)C1 (centres undefined) -6.19%
COc1ccc(C/C(N)=N/OC(=O)c2ccco2)cc1OC 47.5%
COc1cccc(N2CCN(C(=O)CCCCCn3c(=O)[nH]c4ccccc4c3=O)CC2)c1 -14.8%
O=C(NCc1ccco1)c1cccc(-c2ccc3nncn3c2)c1 17.9%
CC(=O)Nc1cccc(-c2csc(Nc3cccc(C)n3)n2)c1 83.8%
COc1ccc(C(CNC(=O)CSc2ccccc2)N2CCOCC2)cc1 (centres undefined) -4.63%
CCCCNC(=O)c1ccc(-n2c(=S)[nH]c3ccccc3c2=O)cc1 11.5% [at 7.66 µM]
CN1OC[C@@H]2CN(C(=O)c3cccc4ccccc34)[C@H](c3ccc(N4CCCCC4)cc3)C[C@@H]21 3.98%
CC(=O)c1cccc(Nc2ccc3cc(S(=O)(=O)N4CCC(C)CC4)ccc3n2)c1 -17.5%
COc1ccc(C2=Nc3ccccc3NC(=O)C2N(C(=O)c2cc3ccccc3[nH]2)c2ccccc2)cc1 (centres undefined) -2.32%

Potency, active:
COc1cc(C(=O)NC2CCN(Cc3ccccc3)CC2)cc(Cl)c1OC(C)C 10 µM
CCc1cccc(NC(=S)N(CCN(C)C)C2CCN(C(C)C)CC2)c1 5.01 µM
CN(C)CCCNC(=S)N1CCN(c2nc(-c3ccccc3)cs2)CC1 3.98 µM
CCN(CC(=O)Nc1cc(Cl)ccc1C)C(=O)CSCc1ccccc1 12.6 µM
Cc1ccc(NS(=O)(=O)c2ccc(C)c(NC(=O)COc3ccc4ccccc4c3)c2)c(C)c1 5.01 µM
c1ccc(Nc2nc(N3CCOCC3)c3ccccc3n2)cc1 10 µM
CSc1ccc(/C=C/C(=O)NC23CC4CC(CC(C4)C2)C3)cc1 11.2 µM
O=C(O)/C=C/C(=O)NNc1ccc([N+](=O)[O-])cc1 8.91 µM
CC(C)c1ccc2c(c1)c(SC(C)(C)C)c(CC(C)(C)C(=O)O)n2Cc1ccc(Cl)cc1 2.82 µM
Cc1cccc(C)c1N1CCN(S(=O)(=O)N2CCCCC2)CC1 10 µM
Cc1ccccc1N1CCN(Cc2nc(Cc3ccccc3F)no2)CC1 11.2 µM
Cn1nccc1C(=O)N1CCCC(C(=O)c2ccc(Oc3ccccc3)cc2)C1 (centres undefined) 3.55 µM
CN(C)S(=O)(=O)N1CCC(Oc2cccc(C(=O)NCCCC3CCCC3)c2)CC1 10 µM
N#CCSc1nc2c(c(=O)n1Cc1ccccc1)C1(CCCC1)Cc1ccccc1-2 3.98 µM
O=C(NCc1ccc2c(c1)CCN2C(=O)c1ccccc1)Nc1cc(F)ccc1F 10 µM
O=C(NCc1ccccc1)c1ccc(S(=O)(=O)Nc2cccc(C(F)(F)F)c2)cc1 10 µM
Cc1ccc(S(=O)(=O)N(Cc2nc(-c3ccc(Cl)cc3)no2)C2CCCCC2)cc1 10 µM

Potency, inactive:
CC(OC(=O)c1cccnc1Cl)C(=O)NC1CCCCC1 (centres undefined)
Cc1ccc2c(c1)N(C(=O)Nc1ccc(Br)cc1F)CCO2
